Values joined by “and” are separate entries in the source; they are usually repeats but may differ in a detail not shown here. Equal entries are not always repeated. About 83,000 compounds went through this panel and 20% of them were active in at least one assay; those are over-represented in the sample as a whole.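 A percent growth of 40 corresponds to 60% growth inhibition; 0 means no net growth; -100 means all cells died. Active threshold: below 10.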 Active and inactive are the calls of the source.
Key:
Assay in all cases: NCI-60 one-dose screen, 48 h (100 = growth as untreated, 0 = no growth, -100 = all killed)
Conditions in all cases: 10 µM unless noted
[1] = tested on: HCT-15 colon
[2] = tested on: HT29 colon
[3] = tested on: SNB-75 CNS
[4] = tested on: SNB-19 CNS
[5] = tested on: U251 CNS
[6] = tested on: PC-3 prostate
[7] = tested on: SK-MEL-5 melanoma
[8] = tested on: UACC-62 melanoma
[9] = tested on: LOX IMVI melanoma
[10] = tested on: SK-MEL-28 melanoma
[11] = tested on: SK-MEL-2 melanoma
[12] = tested on: EKVX NSCLC
[13] = tested on: SN12C renal
[14] = tested on: UO-31 renal
[15] = tested on: TK-10 renal
[16] = tested on: ACHN renal
[17] = tested on: CAKI-1 renal
[18] = tested on: A498 renal
[19] = tested on: HL-60(TB) leukemia
[20] = tested on: CCRF-CEM leukemia

Row | Compound | growth [1] | growth [2] | growth [3] | growth [4] | growth [5] | growth [6] | growth [7] | growth [8] | growth [9] | growth [10] | growth [11] | growth [12] | growth [13] | growth [14] | growth [15] | growth [16] | growth [17] | growth [18] | growth [19] | growth [20]
1 | CCCCCCCCCCCCCCCC[n+]1ccccc1 | 17.1% (inactive) and 15.2% (inactive) | -68.2% (active) and -58.8% (active) | -77.3% (active) and -40.5% (active) | -88.4% (active) and -62.6% (active) | -90.4% (active) and -76.3% (active) | -48.7% (active) and -80.9% (active) | -100% (active) and -94.8% (active) | -68% (active) and -46.2% (active) | -72.9% (active) and -79.8% (active) | -55% (active) and -30.7% (active) | -83.3% (active) and -80.1% (active) | -47.9% (active) and -2.17% (active) | -37.9% (active) and -29.2% (active) | -28% (active) and 11.7% (inactive) | -74.4% (active) | -23.8% (active) and 7.44% (active) | -16.1% (active) and -34.4% (active) | -18.7% (active) and -7.63% (active) | -55.7% (active) | -69% (active) and -43.7% (active)
2 | COC(=O)C1=CCCN(C)C1 | 106% (inactive) and 100% (inactive) | 106% (inactive) and 104% (inactive) | 103% (inactive) and 90.3% (inactive) | 106% (inactive) and 109% (inactive) | 107% (inactive) | 92.9% (inactive) | 102% (inactive) | 111% (inactive) and 101% (inactive) | 98.3% (inactive) and 99.8% (inactive) | 110% (inactive) and 108% (inactive) | 106% (inactive) and 30.5% (inactive) | 97.8% (inactive) and 98.7% (inactive) | 107% (inactive) and 105% (inactive) | 80.4% (inactive) and 94% (inactive) | 106% (inactive) and 103% (inactive) | 96.9% (inactive) | 93.7% (inactive) and 102% (inactive) | 97.8% (inactive) and 112% (inactive) | 108% (inactive) and 122% (inactive) | 102% (inactive)
3 | C#COc1cccc(Nc2ncnc3cc(NC(=O)CF)ccc23)c1 | 28.6% [6.25 µM] (inactive) | 4.41% [6.25 µM] (active) | 48.2% [6.25 µM] (inactive) | 33.7% [6.25 µM] (inactive) | 23.1% [6.25 µM] (inactive) | 36% [6.25 µM] (inactive) | 36.2% [6.25 µM] (inactive) | 26.4% [6.25 µM] (inactive) | 36.8% [6.25 µM] (inactive) | 60.4% [6.25 µM] (inactive) | 21.6% [6.25 µM] (inactive) | 67.8% [6.25 µM] (inactive) | 54.7% [6.25 µM] (inactive) | 60.9% [6.25 µM] (inactive) | 60.7% [6.25 µM] (inactive) | 48.3% [6.25 µM] (inactive) | 45.5% [6.25 µM] (inactive) | 75.3% [6.25 µM] (inactive) | 54.5% [6.25 µM] (inactive) | -7.49% [6.25 µM] (active)
4 | CCC(=O)C(CC(C)N1CCCCCC1)(c1ccccc1)c1ccccc1 (stereo not given) | 87.2% (inactive) | 67.1% (inactive) | 115% (inactive) | 95.2% (inactive) | 100% (inactive) | 89.2% (inactive) | 98.2% (inactive) | 94.4% (inactive) | 103% (inactive) | 94.7% (inactive) | 103% (inactive) | 90.8% (inactive) | 97.8% (inactive) | 67.3% (inactive) | 84% (inactive) | 97.6% (inactive) | 79% (inactive) | 84.5% (inactive) | 95.5% (inactive) | 96.1% (inactive)
5 | O=C(O)C(O)c1ccc(Cl)cc1 (stereo not given) | 102% (inactive) | 116% (inactive) and 104% (inactive) | 100% (inactive) and 112% (inactive) | 106% (inactive) and 108% (inactive) | 106% (inactive) and 100% (inactive) | 92.7% (inactive) and 103% (inactive) | 81.4% (inactive) and 106% (inactive) | 103% (inactive) and 106% (inactive) | 101% (inactive) and 106% (inactive) | 106% (inactive) and 109% (inactive) | 106% (inactive) and 118% (inactive) | 102% (inactive) and 120% (inactive) | 100% (inactive) and 107% (inactive) | 99.6% (inactive) and 87.7% (inactive) | 99% (inactive) and 105% (inactive) | 112% (inactive) and 108% (inactive) | 97.6% (inactive) and 104% (inactive) | 102% (inactive) and 106% (inactive) | 101% (inactive) | 106% (inactive)
6 | CO/N=C1\CC[C@]2(C)[C@H]3CC[C@]4(C)C(=O)CC[C@H]4[C@@H]3C[C@@H]3SC(N)=N[C@@]32C1 | 93.8% (inactive) | 93.2% (inactive) | 97.1% (inactive) | 104% (inactive) | 105% (inactive) | 85.4% (inactive) | 101% (inactive) | 79.7% (inactive) | 98.1% (inactive) | 94.5% (inactive) | 96.5% (inactive) | 91.8% (inactive) | 107% (inactive) | 77.9% (inactive) | 116% (inactive) | 100% (inactive) | 74.3% (inactive) | 98.9% (inactive) | 91.9% (inactive) | 98.7% (inactive)

Reference: PubChem BioAssay (NCI)
